Measured values published in PubChem BioAssay (Tox21).
Records with an inconclusive call do not appear. Where a call stands in place of a potency, no number is given. Active and inactive are the calls of the source. Unless noted, the call rests on the fitted dose curve; in most records, active means well fitted curve in the direction sought with a large enough effect in the repeat runs; inconclusive means weak or mixed curves; inactive means no such curve, though single readings can be large; an effect the other way counts as inactive or inconclusive.

Columns and labels:
[1] = qHTS assay to identify small molecule agonists of the sonic hedgehog signaling (Shh) pathway (AID 1259368; calls by dose curve; further: nearly all actives have a fitted effect of over 15% in size; further: potency means the concentration at half of the fitted maximal effect)
Summary of the method: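 A Gli1 transcriptional response element controlled firefly luciferase in 3T3Gli1-Luc cells. Compounds and a positive control were added 4 hr after plating, and cells were incubated a further 24 hr at 37 C before luminescence detection.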

[2] = qHTS assay to identify small molecule antagonists of the sonic hedgehog signaling (Shh) pathway (AID 1259369; calls by dose curve; further: nearly all actives have a fitted effect of over 45% in size)
Summary of the method: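 For antagonist detection, the reporter line received test compounds together with conditioned medium, incubated 24hr at 37 C, 5% CO2, then luminescence was recorded following 30min room-temperature luciferase reagent incubation.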

[3] = qHTS assay to identify small molecule agonists of the androgen receptor (AR) signaling pathway in the presence of an antagonist - cell viability counter screen (AID 1259379);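 further: MDA-kb2 human breast cancer cells carrying an MMTV luciferase reporter; series mostly up to about 92 µM; nearly all actives have a fitted effect of over 25% in size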
Summary of the method: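 Seed MDA-kb2 at 3,000 cells/well; incubate 5 hr, 37C, 0% CO2. Add nilutamide to 3.0uM final, then pin compounds at 15 concentrations. Incubate 16 hr. Add CellTiter-Fluor at 15 hr, read fluorescence after 1 hr.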

[4] = qHTS assay to identify small molecule antagonists of the estrogen receptor beta (ER-beta) signaling pathway - cell viability counter screen (AID 1259382);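 further: HEK293T cells carrying ER-beta-UAS-bla reporter stimulated with estradiol; series mostly up to about 92 µM; nearly all actives have a fitted effect of over 55% in size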
Summary of the method: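 In this multiplexed counter screen, cells were seeded at 2,000 per well in medium with 2% charcoal-stripped FBS and incubated 6 hr before compound and 1nM final E2 were added. Sixteen hours later, ATP-based luminescence reported viability.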

[5] = qHTS assay to identify small molecule agonists or antagonists of the thyroid stimulating hormone receptor (TSHR) signaling pathway - wild type cell line counter screen (AID 1259384; calls by dose curve)
Summary of the method: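 Wild-type HEK293 cells were plated 18 h at 37 C/5% CO2, pin-dosed with compound plus Ro20-1724 medium, held 30 min at room temperature, then given cAMP-d2 and anti-cAMP-cryptate; fluorescence was read after 1 h. Fifteen concentrations, triplicate.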

[6] = target: Thyrotropin receptor (Homo sapiens) (UniProt P16473); test: qHTS assay to identify small molecule antagonists of the thyroid stimulating hormone receptor (TSHR) signaling pathway (AID 1259385; calls by dose curve; further: nearly all actives have a fitted effect of over 20% in size)
Summary of the method: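 TSHR-HEK293 cells were plated and held 18 h at 37C/5% CO2, then given compound plus Ro20-1724 and stimulated with TSH at 1.5 ng/mL final. After 30 min at room temperature, cAMP was detected with cAMP-d2/anti-cAMP-cryptate (1 h) by fluorescence.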

[7] = qHTS assay to identify small molecule agonists of the estrogen receptor alpha (ER-alpha) signaling pathway in the presence of an antagonist - cell viability counter screen (AID 1259386);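 further: series mostly up to about 92 µM; cells exposed to compounds for 22 h at 37 °C before the viability read; nearly all actives have a fitted effect of over 30% in size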
Summary of the method: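 Viability counter screen using VM7Luc4E2 (full-length ER-alpha, four ERE-luciferase). The cells were treated with compounds alongside ICI-182,780 10.0nM for 22hr, and live-cell protease fluorescence was quantified with CellTiter-Fluor.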

[8] = target: Progesterone receptor (Homo sapiens) (UniProt P06401); test: qHTS assay to identify small molecule agonists of the progesterone receptor (PR) signaling pathway (AID 1346784; calls by dose curve; further: nearly all actives have a fitted effect of over 30% in size; further: potency means the concentration at half of the fitted maximal effect)
Summary of the method: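 The screen uses PR-UAS-bla HEK 293T cells in charcoal-stripped serum (2%). Compounds are applied for 16 hr at 37C after a 6 hr pre-incubation, and reporter activity is detected with a FRET beta-lactamase substrate after 2 hr at room temperature.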

[9] = target: Progesterone receptor (Homo sapiens) (UniProt P06401); test: qHTS assay to identify small molecule antagonists of the progesterone receptor (PR) signaling pathway (AID 1346795; active means well fitted inhibition curve with a large enough effect in the signal ratio in the repeat runs, not every such curve was filed as active; the % refers to the signal ratio)
Summary of the method: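 After 6 hr plating at 37C in 2% stripped-serum medium, PR-UAS-bla HEK293T cells got compounds, then 1 nM R5020. Sixteen hours later, LiveBLAzer substrate was applied for 2 hr at room temperature and fluorescence was recorded.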

[10] = qHTS assay to identify small molecule antagonists of the progesterone receptor (PR) signaling pathway - cell viability counter screen (AID 1346798); further: series mostly up to about 92 µM; nearly all actives have a fitted effect of over 50% in size
Summary of the method: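 Viability was determined by ATP-based luminescence (CellTiter-Glo) in PR-UAS-bla HEK293T cells cultured in 2% charcoal-stripped serum and incubated 16 hr with compounds under R5020 stimulation.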

[11] = qHTS assay to identify small molecule agonists of the progesterone receptor (PR) signaling pathway - cell viability counter screen (AID 1346799; calls by dose curve; further: nearly all actives have a fitted effect of over 45% in size)
Summary of the method: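 Viability was scored by ATP luminescence (CellTiter-Glo, 30 min, room temperature) in the same wells used for the reporter readout, after 16 hr compound exposure of PR-UAS-bla HEK293T cells.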

[12] = qHTS assay to identify small molecule antagonists of the TGF-beta/Smad signaling pathway - cell viability counter screen (AID 1346824); further: nearly all actives have a fitted effect of over 50% in size
Summary of the method: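 SBE-bla HEK 293T cells were plated overnight at 37 C, then given compounds in DMSO plus TGF-beta1 (added as 0.25 ng/mL solution) for 5 hr. After the bla read, CellTiter-Glo was added to the same wells and luminescence read after 30 min at room temperature.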

[13] = qHTS assay to identify small molecule agonists of the TGF-beta/Smad signaling pathway - cell viability counter screen (AID 1346829); further: top concentration of the series differs between compounds; nearly all actives have a fitted effect of over 45% in size
Summary of the method: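 Cytotoxicity counter screen: CellTiter-Glo luminescence (30 min, room temperature) measured in the SBE-bla HEK 293T reporter wells after 5 hr compound treatment at 37 C and the 2 hr substrate step.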

[14] = qHTS assay to identify small molecule agonists of the TGF-beta/Smad signaling pathway (AID 1346859; active means well fitted activation curve with a large enough effect in the signal ratio in the repeat runs, not every such curve was filed as active; the % refers to the signal ratio; further: series mostly up to about 77 µM)
Summary of the method: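 Dual-wavelength fluorescence (460/530 nm emission) quantified beta-lactamase expression under the Smad binding element in HEK 293T cells following 5 hr compound treatment at 37 C.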

[15] = target: Thyrotropin-releasing hormone receptor (Homo sapiens) (UniProt P34981); test: qHTS assay to identify small molecule antagonists of the thyrotropin-releasing hormone receptor (TRHR) signaling pathway (AID 1346877; active means well fitted inhibition curve with a large enough effect in the repeat runs, not every such curve was filed as active; further: series mostly up to about 51 µM)
Summary of the method: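 Following an 18 h incubation at 37 °C and a 2 h calcium dye load, TRHR-HEK293 cells were exposed to compound (5 min, room temperature) and challenged with TRH, 1 nM final.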

[16] = qHTS assay to identify small molecule agonists of the estrogen receptor beta (ER-beta) signaling pathway - cell viability counter screen (AID 1259380); further: nearly all actives have a fitted effect of over 30% in size
Summary of the method: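 CellTiter-Glo read, 30 min RT, same wells as bla assay; cells ER-beta-UAS-bla HEK293T; 16 hr compound, 37C; medium 2% charcoal-stripped FBS.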

[17] = target: Estrogen receptor (Homo sapiens) (UniProt P03372); test: qHTS assay to identify small molecule agonists of the estrogen receptor alpha (ER-alpha) signaling pathway in the presence of an antagonist (AID 1259383; calls by dose curve; further: top concentration of the series differs between compounds; nearly all actives have a fitted effect of over 15% in size)
Summary of the method: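 Stably transfected VM7Luc4E2 reporter cells, kept 5 days in charcoal-stripped serum, received ICI-182,780 at 10.0nM final before compound addition. Following 22hr incubation at 37C and 5% CO2, luciferase signal was read by luminescence.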

Progesterone receptor (Homo sapiens), sequence (P06401 whole entry, looked up): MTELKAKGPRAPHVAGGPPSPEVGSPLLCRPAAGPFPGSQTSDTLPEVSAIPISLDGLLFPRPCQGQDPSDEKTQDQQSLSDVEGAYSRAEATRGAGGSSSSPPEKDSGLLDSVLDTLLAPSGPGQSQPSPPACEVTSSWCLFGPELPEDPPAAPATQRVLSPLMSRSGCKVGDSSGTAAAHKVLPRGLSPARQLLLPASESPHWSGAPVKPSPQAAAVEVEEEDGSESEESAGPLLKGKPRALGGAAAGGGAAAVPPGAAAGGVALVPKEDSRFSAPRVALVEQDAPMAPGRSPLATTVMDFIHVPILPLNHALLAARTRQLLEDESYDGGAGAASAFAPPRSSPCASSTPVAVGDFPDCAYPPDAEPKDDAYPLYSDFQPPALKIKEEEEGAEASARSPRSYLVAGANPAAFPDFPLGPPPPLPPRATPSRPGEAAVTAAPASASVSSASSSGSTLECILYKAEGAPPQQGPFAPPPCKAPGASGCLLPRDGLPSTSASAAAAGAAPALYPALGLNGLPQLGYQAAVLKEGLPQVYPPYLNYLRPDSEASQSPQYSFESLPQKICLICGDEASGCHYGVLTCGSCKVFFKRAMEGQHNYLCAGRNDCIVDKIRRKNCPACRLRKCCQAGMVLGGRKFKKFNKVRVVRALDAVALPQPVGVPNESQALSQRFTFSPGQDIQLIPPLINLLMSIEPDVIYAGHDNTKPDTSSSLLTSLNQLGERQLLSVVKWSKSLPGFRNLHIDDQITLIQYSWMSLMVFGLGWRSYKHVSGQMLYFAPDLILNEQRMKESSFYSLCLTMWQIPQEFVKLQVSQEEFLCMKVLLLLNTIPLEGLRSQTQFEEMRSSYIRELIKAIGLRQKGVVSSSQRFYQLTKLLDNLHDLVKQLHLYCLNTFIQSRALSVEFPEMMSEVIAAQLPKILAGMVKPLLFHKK
Thyrotropin receptor (Homo sapiens), sequence (P16473 whole entry, looked up): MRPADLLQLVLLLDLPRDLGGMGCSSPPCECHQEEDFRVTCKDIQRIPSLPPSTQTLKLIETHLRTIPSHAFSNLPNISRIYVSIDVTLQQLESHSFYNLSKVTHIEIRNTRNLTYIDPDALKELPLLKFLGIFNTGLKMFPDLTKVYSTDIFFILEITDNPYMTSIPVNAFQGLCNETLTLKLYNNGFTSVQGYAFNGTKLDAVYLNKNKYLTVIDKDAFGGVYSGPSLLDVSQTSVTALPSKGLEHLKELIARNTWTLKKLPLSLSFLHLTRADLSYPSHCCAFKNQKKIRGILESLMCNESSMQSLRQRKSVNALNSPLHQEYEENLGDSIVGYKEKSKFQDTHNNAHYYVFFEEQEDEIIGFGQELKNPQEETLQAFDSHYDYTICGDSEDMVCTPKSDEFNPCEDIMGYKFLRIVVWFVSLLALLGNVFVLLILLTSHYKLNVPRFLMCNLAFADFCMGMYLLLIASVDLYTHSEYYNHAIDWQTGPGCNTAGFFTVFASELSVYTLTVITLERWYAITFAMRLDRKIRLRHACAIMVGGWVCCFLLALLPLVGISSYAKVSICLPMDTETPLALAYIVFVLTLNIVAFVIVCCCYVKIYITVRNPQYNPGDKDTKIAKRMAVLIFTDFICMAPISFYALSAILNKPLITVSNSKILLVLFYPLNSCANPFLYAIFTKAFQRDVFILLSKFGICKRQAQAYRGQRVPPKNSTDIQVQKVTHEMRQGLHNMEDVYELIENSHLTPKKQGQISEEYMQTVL
Thyrotropin-releasing hormone receptor (Homo sapiens), sequence (P34981 whole entry, looked up): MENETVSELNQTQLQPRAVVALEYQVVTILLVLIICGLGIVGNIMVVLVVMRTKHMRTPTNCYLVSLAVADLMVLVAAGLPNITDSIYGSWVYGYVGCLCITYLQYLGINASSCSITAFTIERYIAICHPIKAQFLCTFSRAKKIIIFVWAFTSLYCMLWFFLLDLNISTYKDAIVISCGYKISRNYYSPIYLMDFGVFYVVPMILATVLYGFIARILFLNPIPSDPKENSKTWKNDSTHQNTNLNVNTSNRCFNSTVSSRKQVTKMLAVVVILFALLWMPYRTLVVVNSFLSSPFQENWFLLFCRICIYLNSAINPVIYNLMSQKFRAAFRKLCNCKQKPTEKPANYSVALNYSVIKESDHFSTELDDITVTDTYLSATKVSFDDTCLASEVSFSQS
Estrogen receptor (Homo sapiens), sequence (P03372 whole entry, looked up): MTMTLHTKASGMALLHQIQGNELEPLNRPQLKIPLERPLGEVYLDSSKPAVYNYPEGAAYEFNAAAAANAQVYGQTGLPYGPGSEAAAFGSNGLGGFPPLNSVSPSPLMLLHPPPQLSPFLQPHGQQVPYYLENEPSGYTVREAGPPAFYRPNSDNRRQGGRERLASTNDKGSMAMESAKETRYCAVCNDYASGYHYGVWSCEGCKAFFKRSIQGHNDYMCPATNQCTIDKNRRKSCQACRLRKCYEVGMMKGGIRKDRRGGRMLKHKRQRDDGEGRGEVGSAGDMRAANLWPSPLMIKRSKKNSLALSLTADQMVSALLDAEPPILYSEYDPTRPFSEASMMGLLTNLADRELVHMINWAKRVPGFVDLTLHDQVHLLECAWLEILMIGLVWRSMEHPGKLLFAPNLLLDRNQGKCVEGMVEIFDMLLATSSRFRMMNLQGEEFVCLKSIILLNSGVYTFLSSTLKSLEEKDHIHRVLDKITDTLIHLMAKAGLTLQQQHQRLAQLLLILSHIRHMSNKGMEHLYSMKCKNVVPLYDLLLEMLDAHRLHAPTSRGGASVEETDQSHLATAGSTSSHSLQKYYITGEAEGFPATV

Compound	Potency [1]	Potency [2]	Potency [3]	Potency [4]	outcome [5]	Potency [6]	outcome [7]	Potency [8]	Potency [9]	Potency [10]	Potency [11]	outcome [12]	outcome [13]	outcome [14]	outcome [15]	Potency [16]	Potency [17]
C=C(C)C(=O)OCCC(C)OC(=O)C(=C)C (stereo not given)	inactive	inactive	inactive	inactive	inactive	inactive	inactive	inactive	inactive	inactive	inactive	inactive	inactive	inactive	inactive		
N[C@@H](CS)C(=O)O	inactive	inactive	inactive	inactive	inactive	inactive	inactive	inactive	inactive	inactive	inactive		inactive	inactive		inactive	
Nc1ccc2cc(S(=O)(=O)O)ccc2c1	inactive	inactive	inactive		inactive		inactive	inactive	inactive	inactive	inactive	inactive	inactive	inactive	inactive	inactive	inactive
COc1ccc(N=[N+]([O-])c2ccc(OC)cc2)cc1	121 nM (active)	inactive	inactive	inactive	inactive	inactive	inactive		inactive			inactive	inactive	inactive	inactive		inactive
CCCCCCCCCCCl	inactive	inactive	inactive	inactive			inactive	inactive	inactive		inactive	inactive	inactive	inactive	inactive	inactive	inactive
COC(=O)CCCCCCCCC(=O)OC	inactive	inactive	inactive	inactive	inactive	inactive	inactive	inactive	inactive		inactive	inactive	inactive	inactive	inactive	inactive	
C=CC(=O)N1CCOCC1	inactive	inactive	inactive	inactive	inactive	inactive	inactive	inactive	inactive		inactive	inactive	inactive	inactive	inactive	inactive	
O=C1C(CCS(=O)c2ccccc2)C(=O)N(c2ccccc2)N1c1ccccc1 (stereo not given)	inactive	inactive	inactive	inactive			inactive	inactive	inactive	inactive	inactive		inactive	inactive	inactive	inactive	inactive
OCC(CO)(CO)COCC(CO)(CO)CO	inactive	inactive	inactive		inactive	inactive	inactive	inactive	inactive	inactive	inactive	inactive	inactive	inactive	inactive	inactive	inactive
CCC(C)OC(=O)N1CCCCC1CCO (stereo not given)	inactive	inactive	inactive	inactive	inactive	inactive	inactive	inactive	inactive	inactive	inactive		inactive	inactive	inactive	inactive	
CC(C)=CC(=O)O	inactive	inactive	inactive	inactive	inactive	inactive	inactive	inactive	inactive	inactive	inactive	inactive		inactive	inactive		inactive
C#CC(O)CCCCC (stereo not given)	inactive	inactive	inactive	inactive	inactive	inactive	inactive	27500 nM (active)	inactive		inactive	inactive	inactive	inactive		inactive	
C=CCSCC1Nc2cc(Cl)c(S(N)(=O)=O)cc2S(=O)(=O)N1 (stereo not given)	inactive	inactive	inactive	inactive	inactive	inactive	inactive	inactive	inactive	inactive	inactive	inactive	inactive	inactive	inactive	inactive	
C=CC(=O)OCCCCCC	inactive	inactive	inactive		inactive	inactive	inactive	inactive	inactive	inactive	inactive	inactive	inactive	inactive	inactive	inactive	
CCCCC=O	inactive	inactive	inactive	inactive	inactive	inactive	inactive	inactive	inactive	inactive		inactive	inactive	inactive	inactive	inactive	
O=C(O)c1ccccc1-c1ccc(C(F)(F)F)cc1	inactive	inactive	inactive	inactive	inactive	inactive	inactive	inactive	inactive	inactive	inactive	inactive	inactive	inactive	inactive	inactive	
CC/C=C\CCCCO	inactive	inactive	inactive	inactive			inactive	inactive	inactive		inactive	inactive	inactive	inactive	inactive	inactive	inactive
CC(C)N1C(=O)c2ccccc2C1=O	inactive	inactive	inactive	inactive	inactive	inactive	inactive	inactive	inactive	inactive	inactive	inactive	inactive	inactive			inactive
CCC(=O)c1cccc(Cl)c1	inactive	inactive	inactive	inactive	inactive	inactive	inactive	1970 nM (active)	inactive	inactive			inactive	inactive	inactive	inactive	
